# According to PubChem BioAssay AID1224864 (Chung Lab, Department of Pediatrics, Emory University, 2016):
# About 20 (1%) of roughly 2,000 compounds were called active. How the calls were made is not given here. The entries come from a sample that favours actives as a whole. Residues, ends and D or L forms follow the SMILES beside them. *: point of attachment. Boc = CC(C)(C)OC(=O)*
# Biological target: Cystic fibrosis transmembrane conductance regulator (Homo sapiens) (UniProt P13569)
# Experiment: correctors of F508del-CFTR surface localization, primary screen, imaging, HeLa, high-content microscopy, immunofluorescence (AID 1224864);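 further: HeLa cells stably expressing F508del-CFTR stained with 3G11 antibody against NBD1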;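 on plasma membrane CFTR intensity: mean immunofluorescence in a thin cell-margin band taken as plasma membrane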
# Settings: PM immunofluorescence imaging, 24 h, at 10 µM, stronger effect = higher value, relative to vehicle wells set at 100; total CFTR intensity: measured here: total cellular F508del-CFTR signal
# Chain of Cystic fibrosis transmembrane conductance regulator (Homo sapiens) (P13569 whole entry, looked up, stated change not applied): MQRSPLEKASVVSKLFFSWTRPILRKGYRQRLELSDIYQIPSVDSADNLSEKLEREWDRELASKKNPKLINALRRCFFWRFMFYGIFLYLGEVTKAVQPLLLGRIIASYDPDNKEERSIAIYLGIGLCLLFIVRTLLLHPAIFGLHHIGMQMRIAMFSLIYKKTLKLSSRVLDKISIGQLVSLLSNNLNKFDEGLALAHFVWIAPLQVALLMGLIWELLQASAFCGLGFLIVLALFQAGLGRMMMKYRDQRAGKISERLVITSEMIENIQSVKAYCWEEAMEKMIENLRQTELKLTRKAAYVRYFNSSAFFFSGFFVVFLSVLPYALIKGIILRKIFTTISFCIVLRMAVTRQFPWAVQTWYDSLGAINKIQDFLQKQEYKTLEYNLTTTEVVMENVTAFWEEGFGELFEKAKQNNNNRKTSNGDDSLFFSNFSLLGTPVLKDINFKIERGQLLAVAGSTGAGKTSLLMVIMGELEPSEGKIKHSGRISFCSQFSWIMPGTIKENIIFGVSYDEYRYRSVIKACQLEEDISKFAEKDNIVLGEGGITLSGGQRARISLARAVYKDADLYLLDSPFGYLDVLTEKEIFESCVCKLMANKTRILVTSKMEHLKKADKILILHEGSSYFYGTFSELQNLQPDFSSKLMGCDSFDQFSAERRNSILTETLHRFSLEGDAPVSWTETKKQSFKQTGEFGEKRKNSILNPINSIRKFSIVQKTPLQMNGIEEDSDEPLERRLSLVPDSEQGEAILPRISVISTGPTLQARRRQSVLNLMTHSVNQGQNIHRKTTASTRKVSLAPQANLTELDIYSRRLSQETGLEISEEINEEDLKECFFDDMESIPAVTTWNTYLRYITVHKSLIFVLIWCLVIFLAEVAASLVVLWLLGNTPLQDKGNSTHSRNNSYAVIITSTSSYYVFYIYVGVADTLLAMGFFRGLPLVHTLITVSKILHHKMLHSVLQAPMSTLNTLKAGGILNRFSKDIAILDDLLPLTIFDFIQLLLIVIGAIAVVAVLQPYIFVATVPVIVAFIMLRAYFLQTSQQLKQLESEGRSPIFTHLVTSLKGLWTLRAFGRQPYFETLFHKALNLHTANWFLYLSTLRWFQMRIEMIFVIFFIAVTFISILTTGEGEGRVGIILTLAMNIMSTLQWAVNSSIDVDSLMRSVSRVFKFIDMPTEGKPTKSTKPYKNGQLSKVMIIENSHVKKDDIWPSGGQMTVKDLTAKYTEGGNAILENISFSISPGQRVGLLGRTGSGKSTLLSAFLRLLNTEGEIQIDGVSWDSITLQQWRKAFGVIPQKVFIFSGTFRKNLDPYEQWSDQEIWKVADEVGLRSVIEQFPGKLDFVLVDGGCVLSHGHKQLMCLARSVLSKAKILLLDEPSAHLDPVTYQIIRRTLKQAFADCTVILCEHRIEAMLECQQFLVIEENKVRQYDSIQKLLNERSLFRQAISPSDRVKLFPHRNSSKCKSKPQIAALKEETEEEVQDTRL
Compound,plasma membrane CFTR intensity,total CFTR intensity [%]
CCN(CC)CCOC(=O)C(c1ccccc1)c1ccccc1,86% (inactive),84
Cn1c(=O)c2nc3ccccc3nc2n(C)c1=O,96% (inactive),90
CCc1cc(=O)oc2cc(OCC=C(C)C)ccc12,95% (inactive),98
CC(C)NC[C@@H](O)c1ccc(O)c(O)c1,100% (inactive),111
Cn1cc(CN2CCC(C(=O)N3CCCCC3)CC2)c(-c2ccccc2F)n1,79% (inactive),72
COc1ccccc1NC(=O)N1CCc2[nH]c3ccc(Cl)cc3c2C1,92% (inactive),84
CCCCC/C=C\C[C@H](O)/C=C/c1cccc(C[C@H](O)CCCCO)n1,107% (active),126
CC(=O)OCC(=O)[C@@]1(O)CC[C@H]2[C@@H]3CCC4=CC(=O)C=C[C@]4(C)[C@H]3[C@@H](O)C[C@@]21C,89% (inactive),94
CCOC(=O)C1C(=O)CC(C)(O)C(C(=O)OCC)C1/C=C/c1ccccc1 (configuration not stated),95% (inactive),102
CCc1cc(=O)oc2cc(C)c(CN3CCCC(C)C3)c(O)c12 (configuration not stated),88% (inactive),88
Cc1cc(C)cc(Nc2nc3c([nH]2)c(=O)n(C)c(=O)n3C)c1,98% (inactive),95
CC(NCCc1ccc(O)cc1)C(O)c1ccc(O)cc1 (configuration not stated),101% (inactive),96
CC(C)(CO)CNC(=O)CC1C(=O)NCCN1CC(c1ccccc1)c1ccccc1 (configuration not stated),85% (inactive),89
CCCC1O[C@@H]2C[C@H]3[C@@H]4CCC5=CC(=O)C=C[C@]5(C)[C@H]4[C@@H](O)C[C@]3(C)[C@]2(C(=O)CO)O1 (some centres not stated),123% (active),137
CCOC(=O)/C=C1\NC(C)(C)Cc2cc(OC)c(OC)cc21,86% (inactive),89
COc1ccc2c(c1OC)C(=O)NC(C)=C(C(=O)OC(C)(C)C)C2O (configuration not stated),87% (inactive),90
O=C(COc1ccccc1)N1CCN(c2ccccc2)CC1,88% (inactive),85
CCOC(=O)C(=O)Nc1ccc(Oc2ccccc2)cc1,85% (inactive),84
C(=C\c1ccccc1)/CN1CCN(C(c2ccccc2)c2ccccc2)CC1,107% (active),125
Cc1ccc(N2CCN(C(=S)c3ccc(-c4cccc([N+](=O)[O-])c4)o3)CC2)cc1,81% (inactive),80
CC1(C)O[C@@H]2C[C@H]3[C@@H]4CCC5=CC(=O)C=C[C@]5(C)[C@@]4(F)[C@@H](O)C[C@]3(C)[C@]2(C(=O)CO)O1,109% (inactive),114
Cc1cc(O)c(C(=O)Cc2csc(C)n2)c(O)c1,110% (active),127
COc1ccc2c(c1OC)C(C1c3c(cc4c(c3OC)OCO4)CCN1C)OC2=O (configuration not stated),116% (inactive),112
CC(=O)N1c2ccccc2C(C)=CC1(C)C,80% (inactive),87
CC(C)(C)OC(=O)N1CCCC1C(=O)NC(Cc1ccccc1)C(=O)O (stereo not drawn) (Boc-Pro-Phe-OH; configuration not given here),96% (inactive),102
CCOC(=O)c1oc2cc(OCC(N)=O)ccc2c(=O)c1-c1ccc(OC)c(OC)c1,82% (inactive),82
